High-throughput results as filed in PubChem BioAssay.
NOMO-1 viab: NOMO-1 AML cell viability reduction, primary screen, STK33 inhibitor project, CellTiter-Glo luminescence | inhibition, % (concentration not given with the values) | NOMO-1 AML viability, 72 h | 7.5% of 37,000 active; in the data active means inhibition above about 80%
STK33 inh: STK33 kinase inhibitors, primary screen, biochemical, luminescence, ADP-Glo, MBP substrate | inhibition, % at 12.5 µM | 0.44% of 27,000 active | AID 2322, 2010; in the data active means inhibition above about 20%
PD-1 reverse act: activators reversing PD-1 mediated T-cell inhibition, primary screen, luminescence, primary human CD4 T cells, PD-L1 beads; CellTiter-Glo 96 h; activation, % (concentration not given with the values); 29,000 tested, under 10 active; AID 2316, 2010; call rule not given here;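 further: 0% = median vehicle wells and 100% = positive control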
The depositor's hits bear a star; . = not tested or not shown. The sample as a whole holds a higher share of hits than the screen did.

SMILES	NOMO-1 viab	STK33 inh	PD-1 reverse act
N#CC(C#N)=Cc1cc(O)c(O)c(O)c1	45	4	0
N#CC(C#N)=Cc1ccc(O)cc1	87*	7	-2
OC[C@H]1O[C@@H](Oc2ccc(/C=C/c3cc(O)cc(O)c3)cc2O)[C@H](O)[C@@H](O)[C@@H]1O	.	-1	.
CCN1C[C@]2(C)CC[C@H](OC)[C@@]34C2[C@H](O)C([C@@H]13)[C@@]1(OC)C[C@H](OC)[C@H]2C[C@@H]4[C@@H]1[C@H]2O	4	0	0
C[C@@H]1Cc2c(Cl)cc(C(=O)N[C@@H](Cc3ccccc3)C(=O)O)c(O)c2C(=O)O1	.	1	.
CCOC(=O)C1=C(N)Oc2c(c(=O)oc3ccccc23)C12C(=O)N(CC(=O)OC)c1ccccc12 (stereo unspecified)	6	.	0
